High-throughput results from PubChem.
D3 antag: antagonists of human D3 dopamine receptor; P35462; 360,000 tested, 2.5% active; D3R cells, DiscoveRx beta-arrestin luminescence, antagonist mode; active compounds read low; AID 652054; max response, negative = inhibition, %; in the data active means max response below about -50%; further: on the % scale 0 is the no-effect control and ±100 the full control effect
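Cells plated overnight at 1500 cells/well, then exposed to library compounds with dopamine controls for 90 minutes at 37 degrees C. DiscoveRx reagent added for 30–60 minutes at room temperature; luminescence read, quantitative HTS format.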
D1 potentiator: potentiators of human D1 dopamine receptor; AID 504651; HEK293 TREx D1 cells, calcium flux, dopamine EC20 potentiation; P21728; 360,000 tested, 0.036% active; potentiation, % at 10 µM; in the data active means potentiation above about 30%; further: 0% is about no effect
Target sequence (P21728 whole entry, looked up): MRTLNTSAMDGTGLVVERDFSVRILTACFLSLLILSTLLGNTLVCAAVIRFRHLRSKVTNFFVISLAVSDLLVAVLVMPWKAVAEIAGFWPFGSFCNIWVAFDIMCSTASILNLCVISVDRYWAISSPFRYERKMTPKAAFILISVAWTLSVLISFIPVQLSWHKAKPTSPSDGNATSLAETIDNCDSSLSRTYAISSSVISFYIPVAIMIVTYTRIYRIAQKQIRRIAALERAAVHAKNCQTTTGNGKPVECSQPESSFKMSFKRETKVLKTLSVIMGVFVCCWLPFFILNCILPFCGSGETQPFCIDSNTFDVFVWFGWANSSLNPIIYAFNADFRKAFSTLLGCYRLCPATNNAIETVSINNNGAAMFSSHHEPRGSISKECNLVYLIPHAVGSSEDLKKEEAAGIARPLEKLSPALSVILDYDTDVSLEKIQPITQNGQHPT
D3 ag: agonists of human D3 dopamine receptor; P35462; D3R DiscoveRx beta-arrestin cells, luminescence, 90 min; max activation, %; 410,000 tested, 0.58% active; AID 652048; in the data active means max activation above about 30%; further: 0% is about no effect
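Agonist-mode cell screen: cells plated at 1500/well and incubated overnight at 37 °C, then exposed to library compounds for 90 min at 37 °C. Detection reagent was added for 30–60 min at room temperature, and luminescence was read.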
D1 antagonist: human D1 dopamine receptor antagonism | P21728 | HEK293 TREx D1 cells, calcium flux, dopamine EC80; active compounds read low | activity change, negative = inhibition, % at 10 µM | 360,000 tested, 3.2% active; in the data active means activity change below about -30%; further: on the % scale 0 is the no-effect control and ±100 the full control effect
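Compound effects on dopamine-evoked calcium signalling were measured in tetracycline-induced HEK293 Trex D1 cells. Dopamine at EC80 followed a 180 s compound pre-read, and fluorescence was tracked kinetically for 180 s more.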
D1 ag: agonists of human D1 dopamine receptor | 360,000 tested, 1% active | activation, % at 2 µM | P21728 | HEK293 T-REx D1 cells, calcium flux, agonist mode | AID 504660; in the data active means activation above about 30%; further: 0% is about no effect
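Agonism was scored from calcium flux recorded over 180 s (1 read/s) after pintool compound addition, following a 10-cycle baseline. Cells were inducible force-coupled HEK293 TREx D1, plated overnight at 30 C and loaded with no-wash calcium dye.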
* = called active by the depositor. Sampled rows, rich in hits. Any-hit rate of the full collection: about 6.1%.

For COc1ccc(NC(=O)CC2Oc3ccccc3NC2=O)cc1 (stereo not given) the results were D3 antag 2.8, D1 potentiator -15.8, D3 ag 2.1, D1 antagonist -40.2* and D1 ag 0.5.
For CCN(CC)Cc1c(O)ccc2c(-c3ccccc3)cc(=O)oc12 the results were D3 antag -9.7, D1 potentiator -12.8, D3 ag 1.9, D1 antagonist -31.1* and D1 ag 2.6.
For Fc1ccc(CNC(=S)NCc2cccc(Cl)c2)cc1 the results were D3 antag -23.3, D1 potentiator -3.5, D3 ag -14.2, D1 antagonist -32.6* and D1 ag -0.9.
Screening COc1cc(C(=O)Nc2cccc(-c3nc4cc(C)cc(C)c4o3)c2)cc(OC)c1OC returned D3 antag 41.0, D1 potentiator -7.9, D3 ag 51.6*, D1 antagonist -4.2 and D1 ag 2.6.
Screening CC(C)C1Nc2ccc(C(=O)NCCCN3CCOCC3)cc2NC1=O (stereo not given) returned D3 antag 3.3, D1 potentiator 1.6, D3 ag 26.1, D1 antagonist 6.4 and D1 ag 1.2.
CC(=O)c1ccc(C)cc1OC(=O)c1cccc(F)c1 was read as D3 antag 4.0, D1 potentiator -5.2, D3 ag 14.3, D1 antagonist -1.1 and D1 ag 1.2.
`O=S(=O)(Nc1cc(Cl)ccc1-n1cncn1)c1ccccc1Cl` gave D3 antag -29.9, D1 potentiator 2.5, D3 ag -2.4, D1 antagonist -2.8 and D1 ag 2.0.
For Cc1cc(OCCOCCN(C)C)ccc1Cl the results were D3 antag 0.0, D1 potentiator 5.2, D3 ag -7.5, D1 antagonist -6.1 and D1 ag 5.9.
For Cc1ccc(F)c(S(=O)(=O)NC(=O)C2(C)CCN2C(=O)c2cccc3ccccc23)c1 (stereo not given) the results were D3 antag 4.5 and D3 ag 71.6*.
Screening Cn1c(=O)cc(N2CCN(C(=O)c3ccco3)CC2)[nH]c1=O returned D3 antag -112.9*, D1 potentiator -3.4, D3 ag -11.8, D1 antagonist -5.4 and D1 ag 2.1.
Screening COC(=O)[C@H](CC(C)C)NC(=O)/C=C/[C@H]1O[C@@H](n2ccc(=O)[nH]c2=O)[C@H](O)[C@@H]1O returned D3 antag 11.3 and D3 ag 2.2.
For CCCOc1ccc(CSC2=NCCN2)cc1[N+](=O)[O-] the results were D3 antag 0.0, D1 potentiator -6.8, D3 ag 2.7, D1 antagonist 4.3 and D1 ag 7.7.
For C=CCNCC#CCOc1ccc(OC)cc1 the results were D3 antag -62.0*, D1 potentiator -2.1, D3 ag -4.9, D1 antagonist -8.9 and D1 ag -0.1.
Screening c1csc(Cc2nn3c(-c4n[nH]c5c4CCC5)nnc3s2)c1 returned D3 antag -61.5*, D1 potentiator 0.3, D3 ag 0.3, D1 antagonist -1.5 and D1 ag 0.3.
`CSc1nc(=O)n(CCC#N)nc1SC` gave D3 antag -65.0* and D3 ag -16.1.
O=Cc1cc(Cl)ccc1OCCN1CCC(Cc2ccccc2)CC1 was read as D3 antag inconclusive, D1 potentiator 2.6, D3 ag -23.4, D1 antagonist 27.6 and D1 ag 3.2.
`COc1ccc(C)cc1NC(=O)Nc1ccc(Br)cn1` gave D3 antag 32.1, D1 potentiator 0.4, D3 ag 1.0, D1 antagonist -10.0 and D1 ag 1.1.
For COC(=O)NC(=S)Nc1ccc(Oc2ccc(Cl)cc2Cl)c(Cl)c1 the results were D3 antag -64.8*, D1 potentiator -1.9, D3 ag -16.4, D1 antagonist 10.0 and D1 ag -1.9.
For O=C(Cn1nc(Cc2cccnc2)c2ccccc2c1=O)Nc1cccc(C(F)(F)F)c1 the results were D1 potentiator 1.1, D3 ag 11.6, D1 antagonist 4.6 and D1 ag 0.4.
